Screens from PubChem.
Hits are enriched below; roughly 19% of the tested compounds scored in any of these assays.
DT40 TDP1 CPT = DT40-hTDP1 cell growth loss with CPT; chicken DT40 Tdp1-/-;hTDP1 cells + 20 nM CPT, ATP luminescence, 48 h; 12% of 420,000 active; Potency, µM (top dose mostly 46.2 µM), most hits filed as inhibitors; further: nearly all actives have a fitted effect of over 55% in size
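Chicken DT40 Tdp1-/- cells stably complemented with human TDP1 were seeded at 400 cells/well in medium containing 20 nM camptothecin, exposed to pin-transferred compounds, and grown at 37 °C for at least 48 hr. Viability was read as ATP luminescence.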
TDP1 block = inhibitors of human tyrosyl-DNA phosphodiesterase TDP1; Q9NUW8; recombinant TDP1, AlphaScreen DNA substrate cleavage; Potency, µM (top dose mostly 130 µM), most hits filed as inhibitors; 0.28% of 350,000 active; further: nearly all actives have a fitted effect of over 40% in size
Target sequence (Q9NUW8 whole entry, looked up): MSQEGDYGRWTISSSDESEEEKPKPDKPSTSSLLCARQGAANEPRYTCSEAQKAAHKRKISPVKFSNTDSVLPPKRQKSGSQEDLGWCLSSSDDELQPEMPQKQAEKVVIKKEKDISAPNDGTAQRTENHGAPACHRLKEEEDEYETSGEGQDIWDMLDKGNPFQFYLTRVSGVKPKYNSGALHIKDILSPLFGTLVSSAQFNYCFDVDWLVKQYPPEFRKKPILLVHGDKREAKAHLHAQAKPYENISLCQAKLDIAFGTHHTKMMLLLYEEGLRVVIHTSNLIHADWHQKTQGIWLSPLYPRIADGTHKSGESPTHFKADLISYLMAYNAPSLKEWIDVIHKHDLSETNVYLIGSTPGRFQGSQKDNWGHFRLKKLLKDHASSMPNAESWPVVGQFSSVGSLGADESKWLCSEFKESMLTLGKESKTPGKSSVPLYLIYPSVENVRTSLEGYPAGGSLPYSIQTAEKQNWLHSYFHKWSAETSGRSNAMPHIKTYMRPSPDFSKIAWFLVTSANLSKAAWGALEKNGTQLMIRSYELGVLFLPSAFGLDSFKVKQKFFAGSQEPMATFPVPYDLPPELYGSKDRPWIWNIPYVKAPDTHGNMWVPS
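Tdp1 1 nM final; 15 min RT w/ cpd; substrate 15 nM, 5 min; beads 10 ug/ml, 10 min; AlphaScreen read. Neg ctrl: no enzyme.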
TDP1 cell noCPT = qHTS for Inhibitors of human tyrosyl-DNA phosphodiesterase 1 (TDP1): qHTS in cells in absence of CPT; 15% of 420,000 active; DT40 Tdp1-/- hTDP1 cells, no CPT, ATP luminescence, 48 h; Potency, µM (top dose mostly 46.2 µM), actives largely listed as inhibitors; AID 686978, 2013; further: nearly all actives have a fitted effect of over 55% in size
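No-CPT arm: Tdp1-/-;hTDP1 DT40 cells (400/well) plus compounds, incubated ≥48 hr at 37 °C. Readout CellTiter-Glo luminescence.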
IL-1B inflam inh = blocks inflammasome-driven IL-1 beta release | THP-1 LPS/ATP IL-1B secretion, AlphaLISA, 16 h; hits give low values | activity change, % at 57.5 µM | 4.7% of 360,000 active | AID 743279; in the data active means activity change below about -50%; inconclusive means mostly about -30% to -49%
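Secreted IL-1B measured by AlphaLISA bead assay after 16 h compound exposure of THP-1 cells; compounds (final up to 57.5 uM) added 1 h before LPS (250 ng/mL) and ATP (1.25 mM) stimulation; lower signal means less secretion.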
Giardia killer = Giardia lamblia killing; Giardia lamblia trophozoite viability; activity change, % at 7.66 µM, hits read low; 0.15% of 340,000 active; AID 540267; in the data active means activity change below about -80%; inconclusive means between about -30% and that limit;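 further: parasites exposed to compound for two days anaerobically before the ATP read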
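Viability, read as ATP luminescence: trophozoites at 100 cells/well, compound added, 48 hrs anaerobic at 37 deg C, then 15-30 min room-temperature development before reading.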
ELG1 DNA repair = ELG1-dependent DNA repair inhibition. 2.3% of 330,000 active. Potency, µM (top dose mostly 46.1 µM), most hits filed as inhibitors. HEK293T ELG1-luciferase reporter, luminescence, 16 h; DNA damage induced by 5-fluorouridine; further: nearly all actives have a fitted effect of over 55% in size
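Quantitative HTS, concentration-response format. 2,000 cells/well co-treated with 5-fluorouridine and compound, 16 hr in 5% CO2 at 37 °C; ONE-Glo luminescence read after 30 min.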
Hits are given with their value; i = inactive; ? = inconclusive; nt = no result given; [ ] = another dose, or the depositor's remark. Unless noted, the call rests on the fitted dose curve; in most records, active means well fitted curve in the direction sought with a large enough effect; inconclusive means small, poorly fitted or top-dose-only effect, or another doubt; inactive means no such curve, though single readings can be large; an effect the other way counts as inactive or inconclusive.

SMILES	DT40 TDP1 CPT	TDP1 block	TDP1 cell noCPT	IL-1B inflam inh	Giardia killer	ELG1 DNA repair
CC1(C)CC(=O)C2=C(C1)OC(N)=C(C#N)C21C(=O)N(Cc2ccccc2Cl)c2ccccc21 (stereo not given)	?	i	23µM	i	i	i
CCCOC(=O)c1ccc(Oc2cn[nH]c2-c2ccc(OCC)cc2O)cc1	?	i	?	-75	i	?
Cc1ccc(NC(=O)CSc2n[nH]c(-c3ccco3)n2)cc1	i	i	i	i	i	?
CCC(CC)C(=O)NCc1nc2cccnc2n1Cc1ccc(F)cc1	i	i	i	nt	nt	nt
CCCO/N=C1/C(=O)N(c2ccccc2)c2ccccc21	13µM	i	23.1µM	?	?	i
O=C(OCc1cn([C@@H]2CN(CC3CCCCC3)[C@@H](c3ccccc3)C[C@H]2O)nn1)c1ccccc1	?	nt	18.4µM	i	nt	nt
COc1ccc(N2C(=O)CC(Sc3nccc(C)n3)C2=O)c(OC)c1 (stereo not given)	?	nt	?	i	nt	nt
COC(=O)[C@@]12C[C@@H](CC(=O)N3CCN(C(=O)c4ccco4)CC3)C(=O)N(Cc3ccc4c(c3)OCO4)C1=CCC(C)(C)C2	18.4µM	nt	20.6µM	?	nt	nt
c1ccc(-c2cc(CSc3nc4ccccc4[nH]3)on2)cc1	11.6µM	i	20.6µM	i	i	i
Cn1c(=O)cc(OCCCC(=O)Nc2cccc(Cl)c2)c2ccccc21	?	nt	?	i	nt	nt
Cc1noc(C)c1S(=O)(=O)N1CCC(C(=O)N2CCN(C(=O)c3ccco3)CC2)CC1	i	i	i	i	i	i
CCOc1ccc(C(=O)Nc2ccc3oc(-c4ccncc4)nc3c2)cc1	i	nt	i	nt	nt	nt
CCn1cnc2c(Nc3ccc(CC(=O)N=C(N)N)cc3)nc(C#N)nc21	nt	i	nt	nt	nt	nt
O=C(NC(=S)Nc1ccccc1N1CCCCC1)c1ccco1	14.6µM	i	?	i	i	?
O=C(O)C1CCCC1	i	nt	i	nt	nt	nt
CC1CCC(NC(=O)c2cc3c(Cl)nc4ccccc4c3s2)CC1 (stereo not given)	?	i	?	nt	nt	nt
CC(Sc1nc(-c2ccccc2)c(C#N)c(=O)[nH]1)C(=O)Nc1ccc(F)cc1 (stereo not given)	i	i	i	nt	nt	nt
CC(=O)c1ccc(S(=O)(=O)Nc2ccc(C(=O)N3CCC3)cc2)cc1	i	i	i	i	?	i
CCN1CCN(C(=S)Nc2cccc(C(F)(F)F)c2)CC1	i	i	i	i	i	i
COc1ccccc1N1CCN(/N=C/c2ccc(O)c(O)c2)CC1	18µM	i	9.2µM	i	i	i
CCc1nnc(SC(CC)C(=O)Nc2ccc(OC)c(Cl)c2)c2cc3occc3n12 (stereo not given)	?	i	?	nt	nt	nt
COc1ccc(NC(=S)Nc2ccc(OCc3ccccc3)cc2)c(OC)c1	21µM	i	26µM	i	i	i
COc1ccc2cc3cc(C(=O)N4CCN(Cc5ccc6c(c5)OCO6)CC4)oc3nc2c1	?	i	?	-65	i	23µM
CC(=O)c1cccc(NC(=O)c2ccc(-c3c(C)noc3C)c3ccoc23)c1	16µM	nt	?	i	nt	nt
O=C(CSc1nnc(Cc2cccs2)n1C1CC1)NC1CCS(=O)(=O)C1 (stereo not given)	i	i	i	i	i	i
SMILES	DT40 TDP1 CPT	TDP1 block	TDP1 cell noCPT	IL-1B inflam inh	Giardia killer	ELG1 DNA repair
Cc1cc(=O)oc2cc(NC(=O)C(CCCCN)NC(=O)C(CC3CCCCC3)NC(=O)OCC3c4ccccc4-c4ccccc43)ccc12 (stereo not given)	nt	i	nt	nt	nt	nt
CCOC(=O)c1c(C)nc2c(c1-c1ccc(OC)c(OC)c1)C(=O)c1ccccc1-2	23µM	i	?	i	i	i
COCCCNC(=O)c1c(NC(=O)c2nc(S(C)(=O)=O)ncc2Cl)sc2c1CCCC2	1µM	i	0.73µM	nt	nt	nt
CC(C)Cn1c(=O)c2c(nc3n2CCCN3CCc2ccccc2)n(C)c1=O	16.4µM	i	14.6µM	?	i	?
COc1ccc(CNC(=O)c2c(C)oc3c2C(=O)c2ccccc2C3=O)cc1	8.2µM	i	10µM	i	?	i
CCOc1ccccc1NC(=O)COc1coc(CN2CCCc3ccccc32)cc1=O	?	i	?	i	i	?
CCOc1ccc(NC(=O)c2cn(CC(C)C)c(=O)c3c2c2ccccc2n3C)cc1	?	i	8.2µM	i	i	?
